Data published in PubChem BioAssay (NCATS).
Several values for one entry are separate records, joined by “and”; a condition that tells them apart may be missing. Equal entries are not always repeated. Records with an inconclusive call do not appear. Entries that show only a call come without a potency. Activity calls are given as the source filed them. Unless noted, calls follow the shape of the full dose curve.

Tests used:
[1] = target: Luciferin 4-monooxygenase (Photinus pyralis) (UniProt P08659); test: Biochemical firefly luciferase enzyme assay for NPC (AID 624030; active = well fitted curve in the direction sought with a large enough effect; an effect the other way counts as inactive or inconclusive; also: nearly all actives have a fitted effect of over 70% in size; also: potency is read from the fitted curve at half-maximal effect)
Chain of Luciferin 4-monooxygenase (Photinus pyralis) (P08659 whole entry, looked up): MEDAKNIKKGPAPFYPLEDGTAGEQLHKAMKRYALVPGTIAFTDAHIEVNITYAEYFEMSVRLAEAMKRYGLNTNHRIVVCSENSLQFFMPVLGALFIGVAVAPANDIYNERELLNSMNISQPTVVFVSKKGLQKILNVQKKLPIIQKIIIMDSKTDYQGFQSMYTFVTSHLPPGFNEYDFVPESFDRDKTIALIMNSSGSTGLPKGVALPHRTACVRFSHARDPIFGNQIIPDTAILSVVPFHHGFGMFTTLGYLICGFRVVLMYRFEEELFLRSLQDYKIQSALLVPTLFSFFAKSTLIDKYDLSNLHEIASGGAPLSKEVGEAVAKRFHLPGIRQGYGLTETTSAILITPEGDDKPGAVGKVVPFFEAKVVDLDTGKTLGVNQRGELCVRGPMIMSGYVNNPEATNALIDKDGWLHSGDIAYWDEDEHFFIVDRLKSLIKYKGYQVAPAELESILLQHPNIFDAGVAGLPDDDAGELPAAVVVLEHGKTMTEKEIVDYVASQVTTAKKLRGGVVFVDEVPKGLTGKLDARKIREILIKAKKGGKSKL
Method in brief: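 Direct inhibition of firefly luciferase enzyme (10 nM final, 50 mM Tris Acetate) assessed by luminescence within 5 minutes. Percent activity scaled between DMSO and PTC124 positive control, with concentration-effect curves classified by fit quality and response.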

[2] = qHTS profiling for inhibitors of Plasmodium falciparum proliferation (AID 504749; active = well fitted curve in the direction sought with a large enough effect; an effect the other way counts as inactive or inconclusive; also: potency is read from the fitted curve at half-maximal effect; as to all read-outs here: nearly all actives have a fitted effect of over 60% in size); details: P. falciparum in erythrocytes, SYBR Green DNA, 72 h; for activity, negative = inhibition: at 28.7 µM (top of the series)
Method in brief: (§1)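 SYBR Green fluorescence of parasite DNA, read after lysis and overnight dark incubation, measured growth over 72 h in erythrocyte culture at 0.3% parasitemia and 2.5% hematocrit. Data normalised to DMSO and 0.29 uM artemisinin, with plate-drift correction.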

[3] = system: CP262; test: as above; details: P. falciparum in erythrocytes, SYBR Green DNA, 72 h; series mostly up to 28.7 µM
Method in brief: as §1

[4] = system: CP291; test: as above; details: P. falciparum in erythrocytes, SYBR Green DNA, 72 h; series mostly up to 28.7 µM
Method in brief: as §1

[5] = system: GB4; test: as above; details: P. falciparum in erythrocytes, SYBR Green DNA, 72 h; series mostly up to 28.7 µM
Method in brief: as §1

[6] = Cell Viability - BJ (AID 421); details: BJ fibroblast viability, qHTS;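 also: potency is read from the fitted curve at half-maximal effect; cells exposed to compound for 40 hours at 37 °C before readout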
Method in brief: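 Normal human BJ foreskin fibroblasts, 1500/well in complete medium, treated 40 hr at 37 °C. Cellular ATP by CellTiter-Glo luminescence; normalized to DMSO and 100 uM tamoxifen, AC50 from Hill fit.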

[7] = Cell Viability - MRC5 (AID 434); details: MRC5 lung fibroblast viability, qHTS;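 also: potency is read from the fitted curve at half-maximal effect; potency reflects cytotoxicity seen as loss of intracellular ATP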
Method in brief: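 AC50 values come from Hill-equation fits of intracellular ATP loss, measured by CellTiter-Glo luminescence. Normal lung fibroblasts (MRC5) had 40 hr compound treatment at 37 C, normalized between DMSO and 100 uM tamoxifen.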

[8] = target: Estrogen receptor (Homo sapiens) (UniProt P03372); test: qHTS assay for small molecule antagonists of estrogen receptor alpha signaling (AID 588513; active = well fitted curve in the direction sought with a large enough effect in the signal ratio, with a control signal flat, not every such curve was filed as active; the % refers to the signal ratio)
Chain of Estrogen receptor (Homo sapiens) (P03372 whole entry, looked up): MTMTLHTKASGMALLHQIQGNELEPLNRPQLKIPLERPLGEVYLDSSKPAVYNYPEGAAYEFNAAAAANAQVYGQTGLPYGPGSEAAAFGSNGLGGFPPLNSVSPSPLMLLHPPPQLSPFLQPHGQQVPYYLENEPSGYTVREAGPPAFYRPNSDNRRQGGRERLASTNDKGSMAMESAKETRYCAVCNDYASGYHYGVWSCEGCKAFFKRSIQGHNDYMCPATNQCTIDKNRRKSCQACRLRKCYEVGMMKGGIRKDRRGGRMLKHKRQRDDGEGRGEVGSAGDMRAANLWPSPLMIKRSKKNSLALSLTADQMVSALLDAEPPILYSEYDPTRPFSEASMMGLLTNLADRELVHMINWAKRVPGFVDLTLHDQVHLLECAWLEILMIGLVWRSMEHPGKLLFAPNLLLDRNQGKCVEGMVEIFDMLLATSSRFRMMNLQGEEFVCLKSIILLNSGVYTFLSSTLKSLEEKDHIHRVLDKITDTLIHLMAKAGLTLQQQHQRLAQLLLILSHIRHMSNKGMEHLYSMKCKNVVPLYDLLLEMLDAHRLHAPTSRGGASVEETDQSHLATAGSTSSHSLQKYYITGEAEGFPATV
Method in brief: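 ER-alpha-UAS-bla GripTite HEK 293 cells in medium with 2% charcoal/dextran-treated FBS were preincubated 4 h at 37 C, dosed with compound (1:2 titration), stimulated with 0.5nM 17-beta-estradiol for 18 h, then read by CCF4 beta-lactamase fluorescence.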

[9] = target: Estrogen receptor (Homo sapiens) (UniProt P03372); test: qHTS assay for small molecule agonists of estrogen receptor alpha signaling (AID 588514); also: nearly all actives have a fitted effect of over 70% in size
Method in brief: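 Efficacy is expressed against 20 nM 17-beta-estradiol (100%) and DMSO basal (0%); EC50 from Hill equation. Assay: beta-lactamase reporter in ER-alpha-UAS-bla HEK 293 cells, 18 h compound incubation, CCF4 detection.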

[10] = qHTS assay for small molecule antagonists of peroxisome proliferator-activated receptor delta signaling (AID 588535; active = well fitted inhibition curve with a large enough effect in the signal ratio, with a control signal flat, not every such curve was filed as active; the % refers to the signal ratio;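 as to max response: cells co-treated with a PPAR-delta agonist as stimulator during compound exposure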); details: HEK293T PPARd-UAS-bla, beta-lactamase FRET ratio, 18 h; 460 nm channel
Method in brief: (§2)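 Titrations were run on PPAR-delta-UAS-bla HEK293T cells in charcoal/dextran-stripped serum, incubated 18 h at 37 C. CCF4 fluorescence (460/530 nm) after 2 h RT; Hill equation yields IC50 and maximal response.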

[11] = target: Peroxisome proliferator-activated receptor delta (Homo sapiens) (UniProt Q03181); test: as above
Chain of Peroxisome proliferator-activated receptor delta (Homo sapiens) (Q03181 whole entry, looked up): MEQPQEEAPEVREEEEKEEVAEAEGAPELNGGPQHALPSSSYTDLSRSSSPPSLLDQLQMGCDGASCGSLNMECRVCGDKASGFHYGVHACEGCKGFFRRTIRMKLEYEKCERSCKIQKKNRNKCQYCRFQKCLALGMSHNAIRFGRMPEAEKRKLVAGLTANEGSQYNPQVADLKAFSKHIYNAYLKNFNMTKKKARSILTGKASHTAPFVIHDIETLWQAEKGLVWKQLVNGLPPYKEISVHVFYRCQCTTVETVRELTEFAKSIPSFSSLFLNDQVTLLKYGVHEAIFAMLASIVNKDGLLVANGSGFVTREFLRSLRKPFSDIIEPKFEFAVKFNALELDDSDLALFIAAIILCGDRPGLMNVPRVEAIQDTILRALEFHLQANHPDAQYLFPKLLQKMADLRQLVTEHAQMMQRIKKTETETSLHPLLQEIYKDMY
Method in brief: as §2

[12] = target: Peroxisome proliferator-activated receptor gamma (Homo sapiens) (UniProt P37231); test: qHTS assay for small molecule antagonists of peroxisome proliferator-activated receptor gamma signaling (AID 588537; active = well fitted inhibition curve with a large enough effect in the signal ratio, with a control signal flat, not every such curve was filed as active; the % refers to the signal ratio;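 also: reporter cells co-stimulated with 50 nM rosiglitazone agonist during compound treatment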)
Chain of Peroxisome proliferator-activated receptor gamma (Homo sapiens) (P37231 whole entry, looked up): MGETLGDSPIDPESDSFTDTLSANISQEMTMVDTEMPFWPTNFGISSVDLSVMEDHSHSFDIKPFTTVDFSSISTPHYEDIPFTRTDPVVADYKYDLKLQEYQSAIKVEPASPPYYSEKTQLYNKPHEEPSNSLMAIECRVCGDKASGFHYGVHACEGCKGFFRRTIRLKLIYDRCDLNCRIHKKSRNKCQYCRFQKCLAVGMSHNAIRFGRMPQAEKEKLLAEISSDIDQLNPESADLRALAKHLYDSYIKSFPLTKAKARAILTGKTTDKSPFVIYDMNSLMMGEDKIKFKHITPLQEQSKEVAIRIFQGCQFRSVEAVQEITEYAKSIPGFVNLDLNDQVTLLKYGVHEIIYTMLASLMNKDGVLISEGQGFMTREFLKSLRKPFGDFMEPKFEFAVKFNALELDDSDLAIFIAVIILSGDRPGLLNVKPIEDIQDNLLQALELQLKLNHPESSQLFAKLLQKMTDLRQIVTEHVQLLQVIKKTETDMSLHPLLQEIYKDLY
Method in brief: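 Antagonist-mode β-lactamase reporter screen run as a titration series. HEK293 PPARγ-UAS-bla cells are stimulated with rosiglitazone (50 nM final) for 16 h, then CCF4 is read at 460/530 nm. Data are scaled between DMSO and rosiglitazone and fitted to the Hill equation.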

[13] = target: Vitamin D3 receptor (Homo sapiens) (UniProt P11473); test: qHTS assay for small molecule antagonists of vitamin D receptor signaling (AID 588541);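 also: receptor activated by calcitriol during compound treatment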
Chain of Vitamin D3 receptor (Homo sapiens) (P11473 whole entry, looked up): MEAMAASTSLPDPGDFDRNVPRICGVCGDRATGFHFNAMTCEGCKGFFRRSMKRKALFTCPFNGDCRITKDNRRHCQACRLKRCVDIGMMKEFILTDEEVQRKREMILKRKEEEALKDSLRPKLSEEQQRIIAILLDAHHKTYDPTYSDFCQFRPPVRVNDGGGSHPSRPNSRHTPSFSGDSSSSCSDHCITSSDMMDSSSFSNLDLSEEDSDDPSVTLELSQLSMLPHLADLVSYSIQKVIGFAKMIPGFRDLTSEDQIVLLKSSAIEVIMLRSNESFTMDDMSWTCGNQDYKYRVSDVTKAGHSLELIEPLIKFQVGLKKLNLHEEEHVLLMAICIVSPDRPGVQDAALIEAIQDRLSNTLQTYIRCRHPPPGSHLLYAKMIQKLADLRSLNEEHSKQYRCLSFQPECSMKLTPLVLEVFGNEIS
Method in brief: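 Antagonist-mode beta-lactamase reporter assay: HEK293T VDR-UAS-bla cells were exposed to titrated compound alongside 1-alpha,25-dihydroxyvitamin D3 at 3 nM final for 16 h. Values were normalized to the 50 nM agonist control and DMSO basal, with IC50 and efficacy from Hill equation fits.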

[14] = qHTS assay for small molecule agonists of the antioxidant response element (ARE) signaling pathway (AID 651741; active = well fitted activation curve with a large enough effect in the signal ratio; the % refers to the signal ratio)
Method in brief: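 Beta-lactamase reporter under ARE control in HepG2 cells, 2,000 per well, was induced by 16 h compound treatment at 37 C. Read-out was fluorescence from LiveBLAzer B/G FRET substrate after 2 h at room temperature.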

[15] = qHTS assay for small molecule activators of the nuclear factor-kappa B (NF-kB) signaling pathway (AID 651749; active = well fitted activation curve with a large enough effect in the signal ratio; the % refers to the signal ratio); details: NF-kB-bla ME-180 cells, beta-lactamase FRET ratio, 16 h; stronger effect = higher value
Method in brief: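 Activation measured after 16 hr compound treatment at 37C, 5% CO2, of 2,000 ME-180 cells/well stably expressing an NF-kB response element–driven beta-lactamase reporter, via FRET-disruption fluorescence.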

[16] = qHTS assay for small molecule disruptors of the mitochondrial membrane potential - 1 hr assay (AID 651754); also: nearly all actives have a fitted effect of over 35% in size
Method in brief: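 Loss of mitochondrial potential shifts the cationic dye from red mitochondrial aggregates to green cytoplasmic monomers. Cells (HepG2) are treated with compound for 1 hr before a 30 min dye incubation at 37C.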

[17] = target: Nuclear receptor ROR-gamma (Homo sapiens) (UniProt P51449); test: qHTS assay for small molecule antagonists of the retinoid-related orphan receptor gamma (ROR-gamma) signaling pathway (AID 651802; active = well fitted curve in the direction sought with a large enough effect; an effect the other way counts as inactive or inconclusive;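 also: CHO cells with doxycycline-induced ROR-gamma expression; nearly all actives have a fitted effect of over 60% in size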)
Chain of Nuclear receptor ROR-gamma (Homo sapiens) (P51449 whole entry, looked up): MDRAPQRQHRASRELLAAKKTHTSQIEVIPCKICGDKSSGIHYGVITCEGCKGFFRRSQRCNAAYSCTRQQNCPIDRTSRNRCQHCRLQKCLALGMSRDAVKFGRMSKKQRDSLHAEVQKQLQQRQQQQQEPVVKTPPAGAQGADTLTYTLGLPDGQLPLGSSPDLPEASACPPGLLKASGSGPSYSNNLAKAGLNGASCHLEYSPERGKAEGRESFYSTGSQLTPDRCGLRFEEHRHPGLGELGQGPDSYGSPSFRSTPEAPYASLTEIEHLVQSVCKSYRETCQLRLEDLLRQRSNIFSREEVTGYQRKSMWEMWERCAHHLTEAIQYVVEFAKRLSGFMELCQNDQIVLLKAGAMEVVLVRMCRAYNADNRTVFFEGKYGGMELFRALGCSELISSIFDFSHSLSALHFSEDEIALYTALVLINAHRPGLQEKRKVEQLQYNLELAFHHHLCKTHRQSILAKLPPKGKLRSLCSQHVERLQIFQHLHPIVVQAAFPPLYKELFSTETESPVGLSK
Method in brief: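 Steps: cells dispensed; compound or DMSO transferred by pin tool; doxycycline added to induce the ROR response element-driven luciferase; plates held 16hr at 37C; ONE-Glo added and luminescence measured.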

[18] = qHTS assay for small molecule activators of the human pregnane X receptor (PXR) signaling pathway (AID 720659; call rule not given here)
[19] = Cell Viability - Hek293 (AID 427;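 active = compounds whose dose-response curve shows a full or clear partial loss of cell viability, called from curve shape rather than a numeric limit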;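 also: potency is read from the fitted curve at half-maximal effect; cells exposed to compound for 40 hours at 37 °C before reading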); details: qHTS
Method in brief: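 HEK293 cells in complete medium were exposed to compound for 40 hr at 37 °C, then cellular ATP was read by CellTiter-Glo luminescence. Data were normalized to DMSO (basal) and 100 uM tamoxifen (100% inhibition), and AC50 came from Hill fits.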

[20] = target: Mitogen-activated protein kinase 10 (Mus musculus) (UniProt Q61831); test: JNK3 AlphaScreen Assay (AID 530; active = well fitted curve in either direction with a large enough effect, not every such curve was filed as active;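 also: kinase came from lysate of stimulated human HepG2 cells; signal reports phosphorylation of biotinylated GST-cJun 1-79 at Ser73 with 10 µM ATP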)
Method in brief: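 qHTS titrations with 15 min compound pre-incubation before adding ATP (10 uM final). Read-out: AlphaScreen of Ser73-phosphorylated biotin-GST-cJun using HepG2 lysate JNK3 activated by IL-1β and TNFα.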

CC/C=C(\C(=O)N[C@H]1C(=O)N2C(C(=O)OCOC(=O)C(C)(C)C)=C(COC(N)=O)CS[C@H]12)c1csc(N)n1
Potency [1]: inactive

O=NCc1ccc([N+](=O)[O-])o1
Potency [1]: inactive | activity, negative = inhibition ([2]; parasite line A): -23.3% (inactive) | activity, negative = inhibition ([2]; parasite line B): 5.01% (inactive) | Potency [3]: inactive | Potency [4]: inactive | Potency [5]: 13.5 µM (active)

CCO[Si](CCCN)(OCC)OCC
Potency [6]: > 92 µM (inactive) | Potency [7]: > 92 µM (inactive) | Potency [8]: inactive | Potency [9]: inactive | max response [10]: 6.45% and -7.95% | Potency [11]: inactive | outcome [12]: inactive | outcome [13]: inactive | Potency [14]: inactive | activation [15]: -0.737% (inactive) and -1.24% (inactive) | Potency [16]: inactive | Potency [17]: inactive | outcome [18]: inactive

COC(=O)c1ccc(C)cc1
Potency [6]: > 92 µM (inactive) | Potency [19]: > 92 µM (inactive) | Potency [20]: inactive | Potency [8]: inactive | max response [10]: -3.36% and -19.7% | Potency [11]: inactive | outcome [13]: inactive | Potency [14]: inactive | Potency [16]: inactive | Potency [17]: inactive | outcome [18]: inactive

CC1=CC(C)(C)Nc2ccccc21
Potency [6]: > 92 µM (inactive) | Potency [7]: > 92 µM (inactive) | Potency [20]: inactive | Potency [8]: inactive | Potency [9]: inactive | max response [10]: 34.8% and 1.74% | Potency [11]: inactive | outcome [12]: inactive | outcome [13]: inactive | Potency [16]: inactive | Potency [17]: inactive

CCCCOCCO
Potency [6]: > 92 µM (inactive) | Potency [19]: > 92 µM (inactive) | Potency [7]: > 92 µM (inactive) | Potency [20]: inactive | Potency [8]: inactive | Potency [9]: inactive | max response [10]: 1.73% and 13.5% and -16.7% | Potency [11]: inactive | outcome [12]: inactive | outcome [13]: inactive | Potency [14]: inactive | activation [15]: 0.401% (inactive) and -0.541% (inactive) and 0.482% (inactive) | Potency [16]: inactive | Potency [17]: inactive | outcome [18]: inactive

COC(=O)c1ccc(C=O)cc1
Potency [6]: > 92 µM (inactive) | Potency [20]: inactive | Potency [8]: inactive | Potency [9]: inactive | max response [10]: 6.11% and 19.8% | Potency [11]: inactive | outcome [12]: inactive | outcome [13]: inactive | Potency [14]: inactive | activation [15]: -1.54% (inactive) | Potency [16]: inactive | Potency [17]: inactive | outcome [18]: inactive

Clc1cc(Cl)c(Cl)c(Cl)c1Cl
Potency [6]: > 92 µM (inactive) | Potency [19]: > 92 µM (inactive) | Potency [7]: > 92 µM (inactive) | Potency [8]: inactive | Potency [9]: inactive | outcome [13]: inactive | Potency [14]: inactive | Potency [16]: inactive | Potency [17]: inactive | outcome [18]: inactive

C/C=C\c1ccc(OC)cc1
Potency [6]: > 92 µM (inactive) | Potency [19]: > 92 µM (inactive) | Potency [20]: inactive | max response [10]: -7.78% | Potency [11]: inactive | outcome [12]: inactive | Potency [1]: inactive | activation [15]: -0.604% (inactive) | Potency [17]: inactive | activity, negative = inhibition ([2]; parasite line A): -0.333% (inactive) | activity, negative = inhibition ([2]; parasite line B): -2.16% (inactive) | Potency [3]: inactive | Potency [4]: inactive | Potency [5]: inactive | outcome [18]: inactive

CCN1/C(=C/C=C/C=C/c2sc3ccccc3[n+]2CC)Sc2ccccc21
Potency [1]: 32.2 µM (active) | Potency ([2]; parasite line A): 2.82 µM (active) | Potency ([2]; parasite line B): 3.98 µM (active) | Potency [3]: inactive | Potency [4]: 13.5 µM (active) | Potency [5]: 7.57 µM (active)

COC(=O)CCCCC(=O)OC
Potency [6]: > 92 µM (inactive) | Potency [20]: inactive | Potency [8]: inactive | Potency [9]: inactive | max response [10]: 25.3% and -0.778% | Potency [11]: inactive | outcome [12]: inactive | outcome [13]: inactive | Potency [16]: inactive | Potency [17]: inactive | outcome [18]: inactive
